# Experimental data published in PubChem BioAssay AID449762 (Southern Research Specialized Biocontainment Screening …, 2010).
# Hit rate of the full screen: of about 330,000 compounds, about 1,900 (0.58%) were called active. Roughly 4% stayed inconclusive and do not appear here. Only a sample is shown. Results with a measured potency or affinity are listed apart. Values without a mark were called inactive. Rule as the data show it: inconclusive = inhibition above about 70% without an active follow-up result; inactive = below that.
# Assay: M. tuberculosis growth inhibition, HTS (AID 449762);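 also: bacterial growth assessed after seven days of incubation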
# Conditions: M. tuberculosis H37Rv growth inhibition, 7H9 media; at 25 µM; stronger effect = higher value
row,SMILES,inhibition [%]
1,O=C(Nc1ccccc1)N1CCCN(c2c(Cl)cncc2Cl)CC1,2.69
2,O=C(CN1CCN(Cc2ccccc2)CC1)N/N=C/C=C/c1ccccc1[N+](=O)[O-],12
3,O=C(CN1CCN(Cc2ccccc2Cl)CC1)N/N=C/C=C\c1ccccc1[N+](=O)[O-],3.7
4,CCSc1nnc(NC(=O)c2nc3nc(C)cc(C)n3n2)s1,-7.36
5,Cc1ccccc1OCC(=O)OCC(=O)Nc1ccc2c(c1)OCCO2,-7.86
6,Cc1ccc2c(c1)c1ncnc(N3CCN(c4ccccc4)CC3)c1n2C,0.15
7,Cc1ccc2c(c1)c1ncnc(N3CCOCC3)c1n2C,-0.66
8,CC(=O)Nc1ccc(-c2csc(Nc3ncccn3)n2)cc1,10.8
9,Cc1c(C(=O)N2CCN(c3ccccn3)CC2)cccc1[N+](=O)[O-],3.8
10,O=C(NNS(=O)(=O)c1ccccc1[N+](=O)[O-])c1ccc(O)cc1,13.9
11,COC(=O)[C@]1(Cc2ccccc2)N[C@H](CN(C)C(=O)c2ccc(C)cc2)[C@@H]2C(=O)N(C)C(=O)[C@@H]21,2.73
12,CCOc1ccccc1C1N=C(c2ccc(OC)cc2)CC(c2ccccc2O)N1 (configuration not stated),13
13,CCC1(C)N=C(c2ccc3c(c2)OCO3)CC(c2ccccc2O)N1 (configuration not stated),-5.31
14,COc1cccc2cc(C(=O)N3CCCCC3C)c(=O)oc12 (configuration not stated),-7.25
15,COCCOC(=O)c1c(N)n(CCCN2CCOCC2)c2nc3ccccc3nc12,0.66
16,COC(=O)c1c(N)n(CCCN2CCOCC2)c2nc3ccccc3nc12,4.91
17,Cc1[nH]c2ccccc2c1/C=N/NC(=O)CNC(=O)c1ccco1,1.49
18,COCCn1c(=S)[nH]c2cc(C(=O)N3CCc4ccccc4C3)ccc2c1=O,5.9
19,CC[C@H](C)[C@H](NC(N)=O)C(=O)NCCc1ccc(Cl)cc1Cl,-2.03

row,SMILES,inhibition [%]
1,Clc1ccc(CNc2ccc3nnc(-c4ccccc4)n3n2)cc1,-9.56
2,Cc1ccc(CNc2ccc3nnc(-c4ccccc4)n3n2)cc1,-2.25
3,Cc1cc(C)n(CCOC(=O)C2C(C=C(Cl)Cl)C2(C)C)n1 (configuration not stated),6.12
4,C=C1c2cccc(O)c2C(O)=C2C(=O)[C@]3(O)C(O)=C(C(N)=O)C(=O)[C@@H](N(C)C)[C@@H]3[C@@H](O)[C@H]12,69.5
5,CN(C)[C@@H]1C(=O)C(C(N)=O)=C(O)[C@@]2(O)C(=O)C3=C(O)c4c(O)cccc4[C@@](C)(O)[C@H]3C[C@@H]12,22.5
6,CN(C)[C@@H]1C(=O)C(C(N)=O)=C(O)[C@@]2(O)C(=O)C3=C(O)c4c(O)cccc4[C@@](C)(O)[C@H]3[C@H](O)[C@@H]12,31.9
7,CSC(=NC#N)N1CCN(c2c(C)cccc2C)CC1,-2.97
8,CC(C)CCNC(=O)C1CC(c2cccc(F)c2)=NO1 (configuration not stated),-4.76
9,O=C(NC1CCCC1)C1CCCN1S(=O)(=O)c1cccc2cccnc12 (configuration not stated),-5.92
10,CC1CCCC(NC(=O)C2CCN(C(=O)Nc3ccccc3)CC2)C1C (configuration not stated),-2.53
11,CCC(C)[C@H](NC(=O)[C@H](Cc1ccccc1)n1c(=O)[nH]c2ccccc2c1=O)C(=O)N1CCC(C(=O)O)CC1 (some centres not stated),-6.06
12,CC(C)(Oc1ccc(Cl)cc1)C(=O)OCC(=O)N1CCCC1,-3.13
13,O=C(OCC(=O)N1CCCC1)c1cnc(Cl)c(Cl)c1,2.91
14,CCOc1ccc(C(C)=O)cc1COC(=O)c1cnc(Cl)c(Cl)c1,-3.39
15,O=C(OCC(=O)N1CCOCC1)c1cnc(Cl)c(Cl)c1,-0.51
16,COc1ccc(N2CCN(C(=O)C(C)(C)Oc3ccc(Cl)cc3)CC2)cc1,2.08
17,O=C(COC(=O)c1cnc(Cl)c(Cl)c1)c1ccc(F)cc1,2.14
18,O=c1[nH]cc(S(=O)(=O)Nc2ccc3c(c2)OCO3)c(=O)[nH]1,7.53
19,COc1ccc2nc(N3C(=O)C(O)=C(C(=O)c4ccco4)C3c3ccccc3OC)sc2c1 (configuration not stated),0.62

row,SMILES,inhibition [%]
1,COc1cccc(C2CC(c3ccccc3OC)n3ncnc3N2)c1 (configuration not stated),-5.17
2,CC(=O)N/C(=C\c1ccccc1)C(=O)NC(C)C(=O)O (configuration not stated),-2.83
3,O=C(COC(=O)c1cc2ccccc2cc1O)Nc1cccnc1Cl,-17
4,C=CCNC(=O)N1CCc2[nH]c3ccc(F)cc3c2C1,-1.16
5,CC(OC(=O)Cc1n[nH]c(=O)c2ccccc12)C(=O)Nc1ccc(F)cc1Cl (configuration not stated),-10.4
6,Cn1c(C(=O)N(Cc2ccccc2)Cc2ccccn2)cc2sccc21,-2.09
7,Cc1cccc(C(=O)OCC(=O)Nc2ccccc2C(=O)NC2CC2)c1,-11.3
8,Cn1c(SCC(=O)c2ccc3c(c2)OCCO3)nnc1C(F)(F)F,-5.9
9,O=C(/C=C/c1ccc[nH]1)c1ccc(F)cc1,2.02
10,O=C(/C=C/c1c(F)cccc1Cl)c1ccc(O)cc1,-0.9
11,Cc1cc(C)n2c(Br)c(CSc3nc4ccccc4s3)nc2n1,-0.87
12,CC(NC(=O)CSC(=S)N1CCCC1)c1ccc(S(N)(=O)=O)cc1 (configuration not stated),-7.22
13,Cc1cc(/C=N/NC(=O)c2cccs2)c(C)n1-c1cnccn1,11.2
14,Cc1cc(/C=N/NC(=O)c2cccs2)c(C)n1-c1ccccc1,3.6
15,Cc1ccc(C)c(OCC(=O)NNC(=O)CCN2CCN(c3ccccc3)CC2)c1,7.6
16,COc1cccc(NC(=O)CSc2nnc(-c3cc(C)[nH]n3)n2N)c1,7.87
17,CCc1cc2c(=O)c(-c3cnn(-c4ccccc4)c3)c(C(F)(F)F)oc2c(CN(C)C)c1O,5.42
18,CCc1cc2c(=O)c(-c3nc4ccccc4n3C)c(C)oc2c(CN2CCCCC2)c1O,-5.94
19,CC1CN(C(=O)CCC(=O)N2CCN(c3cccc(C(F)(F)F)c3)CC2)c2ccccc2O1 (configuration not stated),9.11
